From article PMC7862700, “An all-to-all approach to the identification of sequence-specific readers for epigenetic DNA modifications on cytosine”

Legend:
Test in all cases: DAPPL (digital affinity profiling via proximity ligation, sequencing); 10 mM Tris-HCl pH 7.5, 50 mM NaCl, 1 mM DTT, 4% glycerol, room temperature, 30 min; GST-TFs on glutathione beads, 16-mer random dsDNA library, 0.1% formaldehyde crosslink after washing; high values mean tight binding
Conditions in all cases: protein: recombinant; tags: N-terminal GST; dsDNA, one strand shown
[1] = target: T1, ELK1 (Homo sapiens, UniProt P19419 1-428)
T1 sequence: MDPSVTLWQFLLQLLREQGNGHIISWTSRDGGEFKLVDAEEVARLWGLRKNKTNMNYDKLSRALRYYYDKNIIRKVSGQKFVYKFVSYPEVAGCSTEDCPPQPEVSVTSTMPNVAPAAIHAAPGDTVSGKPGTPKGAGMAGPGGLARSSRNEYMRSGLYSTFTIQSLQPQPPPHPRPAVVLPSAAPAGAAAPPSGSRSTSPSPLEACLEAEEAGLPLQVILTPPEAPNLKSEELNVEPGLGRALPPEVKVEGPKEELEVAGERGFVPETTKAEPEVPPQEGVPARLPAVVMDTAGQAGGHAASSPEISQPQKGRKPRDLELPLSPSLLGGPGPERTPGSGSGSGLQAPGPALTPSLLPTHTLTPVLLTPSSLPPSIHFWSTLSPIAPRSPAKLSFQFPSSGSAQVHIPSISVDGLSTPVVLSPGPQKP
Summary of the method: (§1)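 Human transcription factors fused to GST were expressed in yeast, captured on glutathione beads, given DNA barcodes and pooled with a GST-only negative control. Pools were incubated with 200 nmole of a 16-mer random double-stranded DNA library in Tris/NaCl/DTT/glycerol buffer at room temperature for 30 min. They were then washed, crosslinked with 0.1% formaldehyde, proximity-ligated (BsaI/T4 ligase, 1 h, 37 °C), PCR-amplified and sequenced on an Illumina NextSeq500. Binding signal is each 6-mer's read frequency for a factor divided by its frequency for the GST control.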

[2] = target: T2, GABPA (Homo sapiens, UniProt Q06546 1-454)
T2 sequence: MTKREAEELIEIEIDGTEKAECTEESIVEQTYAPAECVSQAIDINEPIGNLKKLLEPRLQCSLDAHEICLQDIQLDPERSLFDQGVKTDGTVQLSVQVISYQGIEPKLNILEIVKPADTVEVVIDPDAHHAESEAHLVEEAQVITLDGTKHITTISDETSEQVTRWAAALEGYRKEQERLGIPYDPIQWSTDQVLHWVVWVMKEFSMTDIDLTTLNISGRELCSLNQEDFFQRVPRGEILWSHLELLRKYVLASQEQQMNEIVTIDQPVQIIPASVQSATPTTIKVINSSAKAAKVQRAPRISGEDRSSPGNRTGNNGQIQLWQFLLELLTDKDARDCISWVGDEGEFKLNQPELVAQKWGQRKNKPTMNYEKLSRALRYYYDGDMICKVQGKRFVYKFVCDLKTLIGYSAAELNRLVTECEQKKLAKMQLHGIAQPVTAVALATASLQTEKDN
Summary of the method: as §1

[3] = target: T3, ERG (Homo sapiens, UniProt P11308 1-479)
T3 sequence: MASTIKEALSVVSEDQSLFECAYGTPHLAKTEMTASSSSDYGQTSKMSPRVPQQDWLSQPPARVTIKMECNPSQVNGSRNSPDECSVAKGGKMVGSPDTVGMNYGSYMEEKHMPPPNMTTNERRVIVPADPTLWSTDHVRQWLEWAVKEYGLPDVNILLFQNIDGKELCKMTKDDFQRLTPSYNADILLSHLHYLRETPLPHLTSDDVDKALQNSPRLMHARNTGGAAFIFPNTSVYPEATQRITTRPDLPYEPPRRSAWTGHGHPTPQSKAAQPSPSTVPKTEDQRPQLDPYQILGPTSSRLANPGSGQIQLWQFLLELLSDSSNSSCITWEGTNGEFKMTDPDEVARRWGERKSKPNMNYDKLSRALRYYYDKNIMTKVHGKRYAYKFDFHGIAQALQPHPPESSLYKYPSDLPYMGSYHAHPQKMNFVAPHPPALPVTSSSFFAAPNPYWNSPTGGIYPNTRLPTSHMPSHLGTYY
Summary of the method: as §1

[4] = target: ELF1 (Homo sapiens, UniProt P32519 1-619)
Summary of the method: as §1

[5] = target: SPIB (Homo sapiens, UniProt Q01892 1-262)
Summary of the method: as §1

[6] = target: T4, ELK3 (Homo sapiens, UniProt P41970 1-407)
T4 sequence: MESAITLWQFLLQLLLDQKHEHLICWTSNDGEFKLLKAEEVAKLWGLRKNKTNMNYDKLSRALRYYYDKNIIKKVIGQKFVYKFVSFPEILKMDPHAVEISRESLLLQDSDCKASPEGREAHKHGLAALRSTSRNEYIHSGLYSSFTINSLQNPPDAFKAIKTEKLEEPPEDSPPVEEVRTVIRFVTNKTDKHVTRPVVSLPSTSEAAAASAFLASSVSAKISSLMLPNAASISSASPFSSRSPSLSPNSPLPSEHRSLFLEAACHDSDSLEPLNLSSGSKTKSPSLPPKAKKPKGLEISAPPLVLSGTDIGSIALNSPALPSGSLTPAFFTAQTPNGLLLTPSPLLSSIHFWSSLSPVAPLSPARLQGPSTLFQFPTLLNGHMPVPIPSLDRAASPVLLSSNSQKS
Summary of the method: as §1

[7] = target: ETV5 (Homo sapiens, UniProt P41161 1-510)
Summary of the method: as §1

[8] = target: ELF4 (Homo sapiens, UniProt Q99607 1-663)
Summary of the method: as §1

[9] = target: T5, ELK4 (Homo sapiens, UniProt P28324-2 1-405)
T5 sequence: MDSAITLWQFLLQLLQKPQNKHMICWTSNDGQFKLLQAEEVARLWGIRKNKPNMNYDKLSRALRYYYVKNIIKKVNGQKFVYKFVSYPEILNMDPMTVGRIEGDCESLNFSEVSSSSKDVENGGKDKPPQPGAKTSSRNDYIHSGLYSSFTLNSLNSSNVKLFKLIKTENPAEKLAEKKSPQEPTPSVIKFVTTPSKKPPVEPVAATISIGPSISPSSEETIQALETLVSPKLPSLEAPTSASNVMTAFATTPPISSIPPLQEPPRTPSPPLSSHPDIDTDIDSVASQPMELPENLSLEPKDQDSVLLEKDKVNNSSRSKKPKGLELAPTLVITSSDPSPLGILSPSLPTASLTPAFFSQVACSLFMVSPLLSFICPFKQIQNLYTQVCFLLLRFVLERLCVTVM
Summary of the method: as §1

[10] = target: T6, ELF3 (Homo sapiens, UniProt P78545 1-371)
T6 sequence: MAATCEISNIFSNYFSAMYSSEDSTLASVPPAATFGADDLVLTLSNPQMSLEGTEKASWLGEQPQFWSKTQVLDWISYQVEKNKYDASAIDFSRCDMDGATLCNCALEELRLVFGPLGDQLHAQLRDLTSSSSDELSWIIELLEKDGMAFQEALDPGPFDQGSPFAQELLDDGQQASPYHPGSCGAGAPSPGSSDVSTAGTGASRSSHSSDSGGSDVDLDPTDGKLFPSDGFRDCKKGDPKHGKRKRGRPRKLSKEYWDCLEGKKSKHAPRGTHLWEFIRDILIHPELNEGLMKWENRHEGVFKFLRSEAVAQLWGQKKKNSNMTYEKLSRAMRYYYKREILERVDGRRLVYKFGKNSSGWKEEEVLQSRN
Summary of the method: as §1

[11] = target: T7, ERF (Homo sapiens, UniProt P50548 1-548)
T7 sequence: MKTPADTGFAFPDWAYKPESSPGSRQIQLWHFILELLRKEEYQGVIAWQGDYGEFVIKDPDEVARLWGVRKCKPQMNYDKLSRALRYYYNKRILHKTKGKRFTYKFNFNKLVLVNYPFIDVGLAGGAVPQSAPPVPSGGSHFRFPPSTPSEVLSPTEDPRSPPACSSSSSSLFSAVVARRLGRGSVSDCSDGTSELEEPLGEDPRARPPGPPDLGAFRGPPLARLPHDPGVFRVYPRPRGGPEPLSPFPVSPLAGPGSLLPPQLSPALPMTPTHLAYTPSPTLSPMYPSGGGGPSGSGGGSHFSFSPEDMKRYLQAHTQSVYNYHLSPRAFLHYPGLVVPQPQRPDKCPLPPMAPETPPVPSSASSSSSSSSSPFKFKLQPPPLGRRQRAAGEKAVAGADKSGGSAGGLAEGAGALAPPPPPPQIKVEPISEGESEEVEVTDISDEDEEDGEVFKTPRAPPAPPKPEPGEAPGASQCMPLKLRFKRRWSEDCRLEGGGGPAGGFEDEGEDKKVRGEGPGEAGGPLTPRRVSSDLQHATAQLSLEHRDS
Summary of the method: as §1

[12] = target: T8, ETV3L (Homo sapiens, UniProt Q6ZN32 1-361)
T8 sequence: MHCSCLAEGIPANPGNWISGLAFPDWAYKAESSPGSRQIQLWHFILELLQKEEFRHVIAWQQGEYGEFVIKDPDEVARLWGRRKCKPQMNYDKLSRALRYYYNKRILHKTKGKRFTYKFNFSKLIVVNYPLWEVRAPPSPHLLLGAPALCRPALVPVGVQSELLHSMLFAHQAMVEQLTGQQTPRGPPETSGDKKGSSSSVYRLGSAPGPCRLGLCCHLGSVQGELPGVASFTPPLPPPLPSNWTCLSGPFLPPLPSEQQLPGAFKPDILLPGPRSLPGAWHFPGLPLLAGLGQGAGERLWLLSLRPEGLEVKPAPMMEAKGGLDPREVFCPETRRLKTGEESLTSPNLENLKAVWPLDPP
Summary of the method: as §1

[13] = target: T9, ETS2 (Homo sapiens, UniProt P15036 1-469)
T9 sequence: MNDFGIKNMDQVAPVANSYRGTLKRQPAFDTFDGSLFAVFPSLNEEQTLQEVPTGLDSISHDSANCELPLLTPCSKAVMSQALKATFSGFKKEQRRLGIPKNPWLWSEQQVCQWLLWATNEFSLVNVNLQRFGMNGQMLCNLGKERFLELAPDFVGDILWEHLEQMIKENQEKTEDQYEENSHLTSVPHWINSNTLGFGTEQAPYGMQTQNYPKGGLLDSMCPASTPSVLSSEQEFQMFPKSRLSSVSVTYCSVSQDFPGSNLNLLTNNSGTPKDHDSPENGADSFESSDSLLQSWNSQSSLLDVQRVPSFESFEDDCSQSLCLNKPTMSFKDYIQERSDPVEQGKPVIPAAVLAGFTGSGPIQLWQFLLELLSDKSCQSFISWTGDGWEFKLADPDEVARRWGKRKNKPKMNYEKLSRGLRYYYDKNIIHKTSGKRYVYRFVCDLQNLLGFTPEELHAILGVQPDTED
Summary of the method: as §1

[14] = target: T10, ETV7 (Homo sapiens, UniProt Q9Y603 1-341)
T10 sequence: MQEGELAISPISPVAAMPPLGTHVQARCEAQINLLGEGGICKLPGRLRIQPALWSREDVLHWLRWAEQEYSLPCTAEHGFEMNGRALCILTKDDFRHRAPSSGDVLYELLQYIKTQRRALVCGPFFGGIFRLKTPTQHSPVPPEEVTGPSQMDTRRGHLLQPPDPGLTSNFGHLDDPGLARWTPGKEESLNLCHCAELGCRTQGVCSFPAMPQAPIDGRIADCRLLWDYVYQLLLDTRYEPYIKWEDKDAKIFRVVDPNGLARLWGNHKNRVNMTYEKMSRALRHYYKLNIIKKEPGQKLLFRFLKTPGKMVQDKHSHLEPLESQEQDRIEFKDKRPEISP
Summary of the method: as §1

[15] = target: T11, ETV3 (Homo sapiens, UniProt P41162-2 1-143)
T11 sequence: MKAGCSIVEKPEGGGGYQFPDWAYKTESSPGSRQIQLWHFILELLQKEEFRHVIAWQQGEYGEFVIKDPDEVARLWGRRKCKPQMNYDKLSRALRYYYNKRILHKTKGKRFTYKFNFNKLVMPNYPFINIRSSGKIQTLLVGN
Summary of the method: as §1

[16] = target: ETV6 (Homo sapiens, UniProt P41212 1-452)
Summary of the method: as §1

ELF1, sequence (P32519 whole entry): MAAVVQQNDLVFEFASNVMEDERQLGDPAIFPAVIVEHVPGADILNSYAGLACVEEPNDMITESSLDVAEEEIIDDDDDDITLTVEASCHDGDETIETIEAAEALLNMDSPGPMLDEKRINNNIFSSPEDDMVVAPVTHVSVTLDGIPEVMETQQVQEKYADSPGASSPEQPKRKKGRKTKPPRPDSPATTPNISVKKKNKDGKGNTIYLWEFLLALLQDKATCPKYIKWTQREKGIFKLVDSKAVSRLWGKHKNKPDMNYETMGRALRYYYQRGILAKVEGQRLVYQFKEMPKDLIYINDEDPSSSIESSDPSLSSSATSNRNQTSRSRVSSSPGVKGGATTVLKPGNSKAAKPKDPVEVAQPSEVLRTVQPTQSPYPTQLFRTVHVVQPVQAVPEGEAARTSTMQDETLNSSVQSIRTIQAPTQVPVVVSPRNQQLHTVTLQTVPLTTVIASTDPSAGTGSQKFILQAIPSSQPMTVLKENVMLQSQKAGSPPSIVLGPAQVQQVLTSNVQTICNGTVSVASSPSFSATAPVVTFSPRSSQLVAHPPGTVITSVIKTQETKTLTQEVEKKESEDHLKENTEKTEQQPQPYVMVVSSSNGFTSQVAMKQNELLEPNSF
ETV5, sequence (P41161 whole entry): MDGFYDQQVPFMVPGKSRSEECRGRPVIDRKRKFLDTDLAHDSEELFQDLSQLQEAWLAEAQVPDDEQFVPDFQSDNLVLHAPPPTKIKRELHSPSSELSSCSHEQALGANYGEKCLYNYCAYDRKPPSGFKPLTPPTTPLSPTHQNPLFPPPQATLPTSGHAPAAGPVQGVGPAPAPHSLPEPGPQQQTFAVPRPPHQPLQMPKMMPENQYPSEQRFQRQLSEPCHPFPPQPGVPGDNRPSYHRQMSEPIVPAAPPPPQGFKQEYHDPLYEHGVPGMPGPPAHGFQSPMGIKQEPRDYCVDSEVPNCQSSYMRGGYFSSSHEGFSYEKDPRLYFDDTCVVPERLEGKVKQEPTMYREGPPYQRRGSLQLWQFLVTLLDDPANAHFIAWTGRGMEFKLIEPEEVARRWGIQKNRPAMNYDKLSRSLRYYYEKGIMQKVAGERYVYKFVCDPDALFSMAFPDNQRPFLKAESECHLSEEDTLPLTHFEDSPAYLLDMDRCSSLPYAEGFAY
ETV6, sequence (P41212 whole entry): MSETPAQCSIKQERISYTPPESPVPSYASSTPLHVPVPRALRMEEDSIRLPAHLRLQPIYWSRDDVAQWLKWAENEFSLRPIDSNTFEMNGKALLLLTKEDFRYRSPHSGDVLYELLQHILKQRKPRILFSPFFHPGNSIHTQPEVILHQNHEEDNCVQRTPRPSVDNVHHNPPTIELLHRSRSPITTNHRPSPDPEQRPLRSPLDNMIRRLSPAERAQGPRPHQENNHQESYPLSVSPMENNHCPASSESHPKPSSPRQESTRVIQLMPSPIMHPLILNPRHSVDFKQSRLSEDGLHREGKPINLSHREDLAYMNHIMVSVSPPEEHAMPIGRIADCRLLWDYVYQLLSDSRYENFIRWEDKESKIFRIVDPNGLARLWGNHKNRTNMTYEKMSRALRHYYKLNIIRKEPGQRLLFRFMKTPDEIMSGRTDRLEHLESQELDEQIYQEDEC
SPIB, sequence (Q01892 whole entry): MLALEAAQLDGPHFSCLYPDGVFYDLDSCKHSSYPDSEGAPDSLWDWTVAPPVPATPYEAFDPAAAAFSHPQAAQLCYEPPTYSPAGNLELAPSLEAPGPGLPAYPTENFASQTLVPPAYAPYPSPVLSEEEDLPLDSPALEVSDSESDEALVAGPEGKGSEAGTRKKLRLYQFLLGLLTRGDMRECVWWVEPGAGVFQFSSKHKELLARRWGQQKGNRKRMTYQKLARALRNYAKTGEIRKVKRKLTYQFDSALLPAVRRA
ELF4, sequence (Q99607 whole entry): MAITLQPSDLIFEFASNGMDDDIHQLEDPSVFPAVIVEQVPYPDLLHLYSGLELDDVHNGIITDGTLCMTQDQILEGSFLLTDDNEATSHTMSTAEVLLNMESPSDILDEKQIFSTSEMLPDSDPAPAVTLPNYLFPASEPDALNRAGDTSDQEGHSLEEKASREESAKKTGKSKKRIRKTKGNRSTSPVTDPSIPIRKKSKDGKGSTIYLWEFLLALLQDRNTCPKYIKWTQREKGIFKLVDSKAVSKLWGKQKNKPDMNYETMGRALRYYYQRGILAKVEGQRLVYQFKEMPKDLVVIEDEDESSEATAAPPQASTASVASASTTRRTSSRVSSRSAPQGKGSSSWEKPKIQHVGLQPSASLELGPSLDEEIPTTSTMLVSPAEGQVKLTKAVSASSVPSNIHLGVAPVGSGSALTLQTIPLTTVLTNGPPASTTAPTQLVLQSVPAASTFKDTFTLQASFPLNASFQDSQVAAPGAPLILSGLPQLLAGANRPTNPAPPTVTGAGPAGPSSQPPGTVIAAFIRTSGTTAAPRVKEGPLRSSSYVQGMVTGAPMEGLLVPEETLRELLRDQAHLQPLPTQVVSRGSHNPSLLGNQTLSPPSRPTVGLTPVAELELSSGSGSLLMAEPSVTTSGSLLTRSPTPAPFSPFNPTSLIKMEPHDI

ACTGGT was tested, and the binding signal [1] was 1.06 fold enrichment (6-mer frequency, TF over GST control), the binding signal [2] was 1.08 fold enrichment (6-mer frequency, TF over GST control) and the binding signal [3] was 1.07 fold enrichment (6-mer frequency, TF over GST control). For the same sequence, the binding signal [4] was 1.13 fold enrichment (6-mer frequency, TF over GST control), the binding signal [5] was 1.08 fold enrichment (6-mer frequency, TF over GST control) and the binding signal [6] was 1.08 fold enrichment (6-mer frequency, TF over GST control). The binding signal [7] was 1.02 fold enrichment (6-mer frequency, TF over GST control), the binding signal [8] was 1.07 fold enrichment (6-mer frequency, TF over GST control) and the binding signal [9] was 1.06 fold enrichment (6-mer frequency, TF over GST control). For the same sequence, the binding signal [10] was 1.06 fold enrichment (6-mer frequency, TF over GST control), the binding signal [11] was 1.03 fold enrichment (6-mer frequency, TF over GST control) and the binding signal [12] was 1.07 fold enrichment (6-mer frequency, TF over GST control). For the same sequence, the binding signal [13] was 1.03 fold enrichment (6-mer frequency, TF over GST control), the binding signal [14] was 1.05 fold enrichment (6-mer frequency, TF over GST control) and the binding signal [15] was 1.06 fold enrichment (6-mer frequency, TF over GST control). For the same sequence, the binding signal [16] was 1.08 fold enrichment (6-mer frequency, TF over GST control).
